An excerpt weighted towards active compounds, which were near 19% of everything screened.
HT1080 IDH1KD tx = toxicity to HT-1080 IDH1 knockdown cells (counter line) | 360,000 tested, 2% active | HT-1080 IDH1 knockdown viability, ATP luminescence, 48 h | Potency, µM (top dose mostly 46.1 µM), for inactives: at the highest dose activity, negative = toxicity, most hits filed as cytotoxic;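 also: 0% = DMSO wells and -100% = cell-free medium wells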
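CellTiter-Glo luminescence after 48 h compound exposure at 37 degrees C of IDH1-knockdown HT-1080 cells in 5% FBS RPMI. %Activity scaled between DMSO wells and cell-free media wells, with curves fitted and assigned curve classes.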
TDP1 cell CPT = growth inhibition of DT40 Tdp1-/-;hTDP1 cells with camptothecin (screen for TDP1 inhibitors). AID 686979. 420,000 tested, 12% active. chicken DT40 Tdp1-/-;hTDP1 cells + 20 nM CPT, ATP luminescence, 48 h. Potency, µM (doses to about 46.2 µM), inactives show at the top dose activity change, negative = growth inhibition, most hits filed as inhibitors; also: nearly all actives have a fitted effect of over 55% in size
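Chicken DT40 Tdp1-/- cells stably complemented with human TDP1 were seeded at 400 cells/well in medium containing 20 nM camptothecin, exposed to pin-transferred compounds, and grown at 37 °C for at least 48 hr. Viability was read as ATP luminescence.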
HT1080NT lethal = kills 2HG-producing HT-1080-NT fibrosarcoma cells; Potency, µM (titrated, usually from 46.1 µM), for inactives: at the top dose activity, negative = less viability, actives largely listed as cytotoxic; 360,000 tested, 1.6% active; AID 686970; HT-1080-NT fibrosarcoma viability, CellTiter-Glo ATP luminescence, 48 h;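 also: NT is the 2HG producing partner of a matched IDH1 knockdown line; 0% = DMSO-treated cells and -100% = media-only wells without cells; nearly all actives have a fitted effect of over 55% in size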
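HT-1080-NT; 750 cells/well; 5% FBS RPMI; 48 h compound, 37 degrees C; CellTiter-Glo luminescence; curve fitting and curve-class assignment.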
TDP1 cell noCPT = qHTS for Inhibitors of human tyrosyl-DNA phosphodiesterase 1 (TDP1): qHTS in cells in absence of CPT; AID 686978, 2013; Potency, µM (top dose mostly 46.2 µM), for inactives: at the highest dose activity change, negative = growth inhibition, hits mostly inhibitors; DT40 Tdp1-/- hTDP1 cells, no CPT, ATP luminescence, 48 h; 420,000 tested, 15% active; also: nearly all actives have a fitted effect of over 55% in size
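No-CPT arm: Tdp1-/-;hTDP1 DT40 cells (400/well) plus compounds, incubated ≥48 hr at 37 °C. Readout CellTiter-Glo luminescence.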
KB-V1 MDR tox = kills drug-selected multidrug resistant KB-V1 cells; KB-V1 MDR cells viability, CellTiter-Glo, 72 h; Potency, µM (titrated, usually from 46.1 µM), actives largely listed as cytotoxic; 400,000 tested, 3.4% active; AID 1347076; also: nearly all actives have a fitted effect of over 60% in size
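Compound-treated KB-V1 multidrug-resistant cells, 72 h, 37 degrees C; viability by CellTiter-Glo. Fitted qHTS curves give the values.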
KB-3-1 cytotox = KB-3-1 parental cell cytotoxicity | KB-3-1 viability, CellTiter-Glo ATP luminescence, 72 h | Potency, µM (top dose mostly 46.1 µM), actives largely listed as cytotoxic | 400,000 tested, 1.4% active | AID 1347075; also: nearly all actives have a fitted effect of over 60% in size
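Cells are dispensed, compounds pinned in, plates held at 37 °C for 72 h, then CellTiter-Glo is added and luminescence read after 10 minutes. Cell line: parental KB-3-1 in phenol-red-free DMEM, 10% FBS.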
* hit, by the source's call; i = inactive; ? = inconclusive; / = no result shown; [ ] = dose if it differs, or a comment. Calls follow the shape of the dose curve; as a rule, active = well fitted curve in the direction sought with a large enough effect; inconclusive = small, poorly fitted or top-dose-only effect, or another doubt; inactive = no such curve, though single readings can be large; an effect the other way counts as inactive or inconclusive. Unless noted, % is scaled to controls: 0 for no effect and ±100 for the full control effect; potency is read from the fitted curve at half-maximal effect.

SMILES	HT1080 IDH1KD tx	TDP1 cell CPT	HT1080NT lethal	TDP1 cell noCPT	KB-V1 MDR tox	KB-3-1 cytotox
CCOc1ccccc1-n1nnc(-c2nsc(NC(=O)c3ccc(C)cc3)n2)c1C	/	?	/	?	i	?
Fc1ccc(-n2cc(-c3ccccc3)c3c(NN4CCOCC4)ncnc32)cc1	5.0%	?	10.9%	23.1µM*	7.31µM*	?
COc1ccc(OC)c(CCNC(=O)CN2C(=O)COc3ccc(S(=O)(=O)N4CCC(C)CC4)cc32)c1	/	/	/	/	?	i
CC(C)c1ccc(N2C(=O)CC(Sc3ncn[nH]3)C2=O)cc1 (stereo unspecified)	8.1%	4.61µM*	6.6%	4.61µM*	i	i
O=C(NCc1ccccc1)C(=O)NCC1COc2ccccc2O1 (stereo unspecified)	10.3µM*	2.91µM*	16.4µM*	2.59µM*	5.17µM*	i
CCCCn1c(N)c(N(CCOC)C(=O)c2oc3c(Cl)cccc3c2C)c(=O)[nH]c1=O	-10.6%	-17.9%	-0.4%	-13.2%	i	i
C=C(C)Cn1cnc2cc(C)c(C)cc21	-5.4%	-1.3%	-0.4%	-0.7%	i	i
Cc1ccc(NC(=O)C/C(N)=N/OC(=O)Nc2cccc(Cl)c2)cc1	-1.6%	-16.9%	6.0%[9.24 µM]	-1.0%	?	i
O=C(Nc1ccc(Oc2ccccc2)nc1)C1CCCCN1Cc1ccco1 (stereo unspecified)	?	4.11µM*	?	4.11µM*	?	i
COc1ccc(N(CC(=O)NC(C)c2ccccc2)S(=O)(=O)c2c(C)nn(C)c2C)cc1 (stereo unspecified)	/	5.4%	/	?	i	i
CC1Cc2ccccc2N1C1=CC(=O)CCC1 (stereo unspecified)	-2.0%	7.31µM*	-12.0%	5.8µM*	?	i
COc1ccc(CC(=O)Nc2cccc(C(C)=O)c2)cc1S(=O)(=O)N1CCOCC1	10.8%	-1.6%	13.0%	4.0%	?	?
COc1ccc(C)cc1NC(=O)C1CCN(S(=O)(=O)c2cc(Br)cc3c2N(C(C)=O)CC3)CC1	/	0.2%	/	-9.9%	i	i
Cc1ccc(-c2cn(-c3ccc(Cl)cc3)c(S(=O)(=O)CC(=O)Nc3ccccc3)n2)cc1	/	25.9µM*	/	?	?	i
CC1=C(C(=O)N2CCCCCC2)CC(CC(=O)NCCCCc2ccccc2)C(=O)N1CCC1=CCCCC1 (stereo unspecified)	?	23.1µM*	?	18.4µM*	16.4µM*	?
CCCCc1ccc(NS(=O)(=O)c2cc3c4c(c2)CC(=O)N4CCC3)cc1	/	14.6µM*	/	11.6µM*	i	i
O=C(O)CC/C(=N\Nc1ccc(Cl)cc1)c1cccs1	-17.9%	-10.2%	-17.5%	-14.3%	i	i
Cc1c(C(=S)Nc2ccccc2)cnn1-c1ccccc1	-8.7%	20.6µM*	-1.7%	-23.4%	20.6µM*	i
CC(C)(C)NC(=O)NC(=O)CSc1cccc(C(F)(F)F)c1	0.1%	-15.6%	2.9%	-2.3%	i	i
COC(=O)c1cc(C(=O)c2cc(F)ccc2O)cn2c(=O)c3c(C)c(C)sc3nc12	0.1%	4.11µM*	-0.8%	-23.7%	i	i
O=S(=O)(NC1CC1)c1ccccc1	14.8%	-14.6%	12.2%	6.0%	i	i
COc1ccc(C(CNC(=O)c2ccc(Cl)c(S(=O)(=O)N3CCCC3)c2)N2CCCC2)cc1 (stereo unspecified)	-2.1%	-20.3%	-12.5%	?	?	i
COc1ccc(-c2nc(C#N)c(NCCCN(C)C)o2)cc1OC	1.5%	-18.2%	6.4%	-5.3%	i	i
Cc1cc2cc(CN(Cc3cccs3)C(=S)NCC3CCCO3)c(=O)[nH]c2cc1C (stereo unspecified)	-6.1%	?	-5.7%	?	?	?

High-throughput results: PubChem, National Center for Advancing Translational Sciences (NCATS)
